In PubChem BioAssay (EPA / NIEHS):
“And” between values parts separate entries of the source, which are not always exact repeats. Identical values can stand only once. Results filed as inconclusive are left out. A structure can be active in one record and inactive in another. The source made the active and inactive calls. Rule for the calls, unless noted: active = hit-call score of the fitted dose curve at least 0.9, where 1 is the maximum; inactive = score below 0.9.

Key:
[1] = ATG_PBREM_CIS: Attagene CIS-FACTORIAL HepG2 Assay for human Phenobarbital-responsive Enhancer Module (PBREM) (AID 2282955); conditions: HepG2 PBREM cis-reporter, Attagene multiplexed transcription; actives raise or lower the signal
Outline: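 Cells were transfected with cis-element reporter units and treated for 24 h, after which RNA was extracted and reporter transcripts measured by RT-PCR and capillary electrophoresis.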

[2] = target: Paired box protein Pax-6 (Homo sapiens) (UniProt P26367); assay: ATG_Pax6_CIS: Attagene CIS-FACTORIAL HepG2 Assay for human Paired Box 6 (PAX6) (AID 2282956); conditions: HepG2 CIS-FACTORIAL PAX6 reporter transcription, RNA readout; actives raise or lower the signal
Outline: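 HepG2 cells transiently transfected with cis-promoter-driven multiplexed reporter units sensing endogenous transcription factor activity; 24 h chemical exposure. Reporter mRNA quantified by RT-PCR, 6-FAM labelling, HpaI digestion and capillary electrophoresis; bidirectional fit versus DMSO baseline.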

[3] = ATG_PXRE_CIS: Attagene CIS-FACTORIAL HepG2 Assay for human Pregnane X Receptor Element (PXRE) (AID 2282957); conditions: HepG2 Attagene CIS-FACTORIAL PXRE reporter, mRNA; actives raise or lower the signal
Outline: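 Multiplexed cis-reporter assay in transiently transfected human HepG2 cells; 24 h chemical exposure. Reporter transcripts quantified by RT-PCR with fluorescent labeling and capillary electrophoresis.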

[4] = ATG_PPRE_CIS: Attagene CIS-FACTORIAL HepG2 Assay for human Peroxisome Proliferator-activated Response Element (PPRE) (AID 2282958); conditions: HepG2 PPRE cis-element reporter, Attagene transcription factor profiling; actives raise or lower the signal
Outline: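 In this cell-based multiplex, a PPRE cis element drives a reporter sequence in transiently transfected HepG2 cells. Following 24 h treatment, labeled cDNA amplicons are sized and quantified by capillary electrophoresis, with DMSO defining baseline.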

[5] = ATG_RORE_CIS: Attagene CIS-FACTORIAL HepG2 Assay for human RAR-related Orphan Receptor Element (RORE) (AID 2282959); conditions: HepG2 Attagene cis-factorial RORE reporter, mRNA; actives raise or lower the signal
Outline: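 Endogenous factor activity at a cis response element is read as reporter transcript levels in HepG2 cells, 24 h post-dose. Transcripts are quantified by RT-PCR with capillary electrophoresis, and data fitted in both directions against DMSO.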

[6] = ATG_Sox_CIS: Attagene CIS-FACTORIAL HepG2 Assay for human SRY-box transcription factor (SOX) (AID 2282960); conditions: HepG2 Attagene cis-factorial SOX reporter, mRNA; actives raise or lower the signal
Outline: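 Measures mRNA induction of a SOX1-associated reporter in HepG2 after 24 h dosing. Fluorescently labelled RT-PCR fragments are separated by capillary electrophoresis, and gain or loss relative to DMSO control is fitted.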

[7] = target: Transcription factor Sp1 (Homo sapiens) (UniProt P08047); assay: ATG_Sp1_CIS: Attagene CIS-FACTORIAL HepG2 Assay for human Specificity Protein 1 (Sp1) (AID 2282961); conditions: HepG2 Sp1 cis-reporter transcription, actives raise or lower the signal
Outline: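 Cells: HepG2, transiently transfected with cis-regulated multiplexed reporters. Exposure: 24 h. Detection: reporter transcripts amplified, fluorescently labeled, restriction-digested and sized by capillary electrophoresis. Analysis: bidirectional fit relative to DMSO.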

[8] = ATG_SREBP_CIS: Attagene CIS-FACTORIAL HepG2 Assay for human Sterol Regulatory Element Binding (SREBP) (AID 2282962); conditions: HepG2 Attagene cis-factorial SREBP reporter, mRNA; actives raise or lower the signal
Outline: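 HepG2 cells transiently transfected with multiplexed cis-promoter reporter units sensing endogenous transcription factors; reporter mRNA measured 24 h after dosing by RT-PCR, 6-FAM labeling, HpaI digestion and capillary electrophoresis. Bidirectional fit versus DMSO.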

[9] = target: Signal transducer and activator of transcription 3 (Homo sapiens) (UniProt P40763); assay: ATG_STAT3_CIS: Attagene CIS-FACTORIAL HepG2 Assay for human Signal Transducer and Activator of Transcription 3 (STAT3) (AID 2282963); conditions: HepG2, Attagene cis-factorial STAT3 reporter transcription; actives raise or lower the signal
Outline: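 Values derive from bidirectional fits relative to DMSO of reporter mRNA levels, measured by RT-PCR with capillary electrophoresis, in HepG2 cells carrying transiently transfected cis-regulated reporter units and exposed 24 h.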

[10] = ATG_TA_CIS: Attagene CIS-FACTORIAL HepG2 Assay for human TA Basal Promoter (AID 2282964); conditions: HepG2 Attagene CIS-factorial TA basal promoter reporter; actives raise or lower the signal
Outline: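 Multiplexed mRNA reporter assay, HepG2, 24 h. Reporter cDNA amplified, 6-FAM primer-extended, HpaI-cut, CE-sized; DMSO = negative control and baseline.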

[11] = ATG_TCF_b_cat_CIS: Attagene CIS-FACTORIAL HepG2 Assay for human T-Cell-Factor with beta-catenin (TCF/b-cat) (AID 2282965); conditions: HepG2 TCF/beta-catenin cis-reporter transcription, actives raise or lower the signal
Outline: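 HepG2, transient MRTU transfection, cis-element-driven reporters (endogenous TFs). 24 h compound exposure. Readout: reporter mRNA by RT-PCR + 6-FAM primer extension, HpaI digest, capillary electrophoresis. Gain/loss fit vs DMSO baseline.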

[12] = ATG_TAL_CIS: Attagene CIS-FACTORIAL HepG2 Assay for human TAL Basal Promoter (AID 2282966); conditions: HepG2 Attagene cis-factorial TAL promoter reporter; actives raise or lower the signal;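 note: background control endpoint measuring basal TAL promoter reporter mRNA not a specific factor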
Outline: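 Steps: transfect HepG2 with multiple reporter transcription units; dose 24 h; isolate RNA, reverse-transcribe, PCR-amplify, label with 6-FAM, digest with HpaI; resolve by capillary electrophoresis. Bidirectional fitting against DMSO baseline.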

[13] = ATG_TGFb_CIS: Attagene CIS-FACTORIAL HepG2 Assay for human Transforming Growth Factor (TGF) (AID 2282967); conditions: HepG2 Attagene CIS TGFb reporter, mRNA transcription; actives raise or lower the signal
Outline: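 Transcript-level reporter readout: HepG2 transfectants, 24 h exposure, RNA to cDNA, reporter-specific PCR, fluorescent primer extension, capillary sizing against ROX standards. Gain- or loss-of-signal relative to DMSO.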

[14] = ATG_VDRE_CIS: Attagene CIS-FACTORIAL HepG2 Assay for human Vitamin D Receptor Element (VDRE) (AID 2282968); conditions: HepG2 VDRE cis-reporter transcription, actives raise or lower the signal
Outline: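 Cell-based multiplexed reporter format in human liver HepG2 cells, 24 h post-dose. Fluorescence from capillary electrophoresis of reporter cDNA gives the signal, with DMSO as negative control and baseline.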

[15] = target: Nuclear receptor subfamily 1 group I member 3 (Homo sapiens) (UniProt Q14994); assay: ATG_CAR_TRANS: Attagene TRANS-FACTORIAL HepG2 Assay for human Constitutive Androstane Receptor (CAR) (AID 2282969; active = hit-call score of the fitted dose curve at least 0.9, where 1 is the maximum;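 note: activators raise reporter mRNA above DMSO so AC50 marks induction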); conditions: HepG2 Attagene TRANS-FACTORIAL CAR reporter
Outline: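 HepG2 cells transiently transfected with GAL4-UAS reporter units; TRANS format reads activity of exogenous chimeric NR-Gal4 protein. After 24 h dosing, reporter mRNA quantified by RT-PCR, 6-FAM labelling and capillary electrophoresis; gain of signal fitted against DMSO.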

[16] = target: Estrogen receptor (Homo sapiens) (UniProt P03372); assay: ATG_ERa_TRANS: Attagene TRANS-FACTORIAL HepG2 Assay for human Estrogen Receptor alpha (ERa) (AID 2282970; active = hit-call score of the fitted dose curve at least 0.9, where 1 is the maximum); conditions: HepG2 Attagene TRANS ERa GAL4 reporter, mRNA
Outline: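 Multiplexed cell-based reporter format in HepG2: chimeric ERa-Gal4 protein drives GAL4-UAS reporter transcription. Fluorescent reporter mRNA quantified by capillary electrophoresis 24 hours after dosing; endpoint fitted as signal gain against DMSO.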

[17] = target: X-box-binding protein 1 (Homo sapiens) (UniProt P17861); assay: ATG_Xbp1_CIS: Attagene CIS-FACTORIAL HepG2 Assay for human X-box Binding Protein 1 (XBP1) (AID 2282972); conditions: HepG2 XBP1 cis-element reporter, Attagene multiplex; actives raise or lower the signal
Outline: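 HepG2 cells transiently transfected with multiple cis-element reporter units report endogenous TF activity; 24 h exposure, then reporter mRNA measured by RT-PCR, 6-FAM labelling, HpaI digestion and capillary electrophoresis. Bidirectional fitting versus DMSO.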

[18] = ATG_GAL4_TRANS: Attagene TRANS-FACTORIAL HepG2 Assay for GAL4 (Internal Marker) (AID 2282976; active = hit-call score of the fitted dose curve at least 0.9, where 1 is the maximum); conditions: HepG2 Attagene TRANS GAL4 internal marker reporter
Outline: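 Liver HepG2 line bearing multiplexed GAL4-UAS reporter constructs; 24 h chemical treatment. Transcripts were quantified as fluorescent fragments on capillary electrophoresis after RT-PCR and HpaI cut, with activity fitted upward from DMSO.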

[19] = target: Steroid hormone receptor ERR1 (Homo sapiens) (UniProt P11474); assay: ATG_ERRa_TRANS: Attagene TRANS-FACTORIAL HepG2 Assay for human Estrogen-Related Receptor alpha (ERRa) (AID 2282971; active = hit-call score of the fitted dose curve at least 0.9, where 1 is the maximum); conditions: HepG2 Attagene TRANS reporter, ERRa transactivation
Outline: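 Signal gain relative to DMSO for an ERRa-Gal4 chimeric receptor, read as reporter mRNA by RT-PCR/capillary electrophoresis. Human HepG2 liver cells, transient multiplex reporter transfection, 24 h chemical exposure.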

[20] = ATG_M_19_TRANS: Attagene TRANS-FACTORIAL HepG2 Assay for M19 Transcription Factor (Internal Marker) (AID 2282974; active = hit-call score of the fitted dose curve at least 0.9, where 1 is the maximum); conditions: HepG2 Attagene TRANS-FACTORIAL M19 internal marker reporter
Outline: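 Reporter mRNA induction was measured in transfected HepG2 cells 24 h after dosing. Endpoint fitted upward relative to DMSO and serves as a background control within the multiplexed TRANS panel.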

Measured: AC50

Steroid hormone receptor ERR1 (Homo sapiens), sequence (P11474 whole entry, looked up, the tested form may be a part): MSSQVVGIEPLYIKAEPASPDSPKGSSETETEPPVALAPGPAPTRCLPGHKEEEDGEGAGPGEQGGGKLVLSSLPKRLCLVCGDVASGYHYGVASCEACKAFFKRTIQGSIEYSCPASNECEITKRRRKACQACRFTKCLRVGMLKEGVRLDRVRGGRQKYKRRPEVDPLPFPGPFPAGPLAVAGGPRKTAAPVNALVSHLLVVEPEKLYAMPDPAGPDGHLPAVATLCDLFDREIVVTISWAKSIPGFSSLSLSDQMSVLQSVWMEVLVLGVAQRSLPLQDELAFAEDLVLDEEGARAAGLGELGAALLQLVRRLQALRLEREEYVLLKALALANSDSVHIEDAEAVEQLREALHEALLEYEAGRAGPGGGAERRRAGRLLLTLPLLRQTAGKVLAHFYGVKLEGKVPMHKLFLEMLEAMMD
Estrogen receptor (Homo sapiens), sequence (P03372 whole entry, looked up, the tested form may be a part): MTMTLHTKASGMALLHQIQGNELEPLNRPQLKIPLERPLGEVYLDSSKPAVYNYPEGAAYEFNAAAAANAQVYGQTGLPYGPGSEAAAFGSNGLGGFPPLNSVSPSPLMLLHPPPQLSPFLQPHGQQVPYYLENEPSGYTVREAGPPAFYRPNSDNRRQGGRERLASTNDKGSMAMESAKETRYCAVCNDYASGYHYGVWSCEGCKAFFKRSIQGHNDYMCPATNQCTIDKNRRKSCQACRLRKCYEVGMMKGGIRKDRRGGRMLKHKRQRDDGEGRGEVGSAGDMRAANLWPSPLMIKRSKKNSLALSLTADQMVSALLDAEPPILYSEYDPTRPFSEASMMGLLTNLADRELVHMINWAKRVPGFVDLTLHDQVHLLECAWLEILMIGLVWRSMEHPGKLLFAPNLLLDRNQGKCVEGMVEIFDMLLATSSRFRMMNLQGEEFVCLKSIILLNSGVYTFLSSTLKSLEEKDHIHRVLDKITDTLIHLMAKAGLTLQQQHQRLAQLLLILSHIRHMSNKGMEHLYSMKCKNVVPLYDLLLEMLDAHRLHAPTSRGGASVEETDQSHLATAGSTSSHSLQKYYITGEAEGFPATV
Paired box protein Pax-6 (Homo sapiens), sequence (P26367 whole entry, looked up): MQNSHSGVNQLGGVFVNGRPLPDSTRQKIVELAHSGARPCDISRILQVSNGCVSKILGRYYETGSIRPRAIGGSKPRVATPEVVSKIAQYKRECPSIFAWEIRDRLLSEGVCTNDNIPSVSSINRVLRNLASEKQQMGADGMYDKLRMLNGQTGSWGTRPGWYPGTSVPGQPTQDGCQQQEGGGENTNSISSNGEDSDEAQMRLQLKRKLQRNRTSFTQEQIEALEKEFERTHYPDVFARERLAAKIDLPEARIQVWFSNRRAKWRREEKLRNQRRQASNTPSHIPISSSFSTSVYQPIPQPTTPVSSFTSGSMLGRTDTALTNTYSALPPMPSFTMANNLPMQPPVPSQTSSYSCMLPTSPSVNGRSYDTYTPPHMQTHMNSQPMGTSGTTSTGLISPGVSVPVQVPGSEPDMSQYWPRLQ
Transcription factor Sp1 (Homo sapiens), sequence (P08047 whole entry, looked up): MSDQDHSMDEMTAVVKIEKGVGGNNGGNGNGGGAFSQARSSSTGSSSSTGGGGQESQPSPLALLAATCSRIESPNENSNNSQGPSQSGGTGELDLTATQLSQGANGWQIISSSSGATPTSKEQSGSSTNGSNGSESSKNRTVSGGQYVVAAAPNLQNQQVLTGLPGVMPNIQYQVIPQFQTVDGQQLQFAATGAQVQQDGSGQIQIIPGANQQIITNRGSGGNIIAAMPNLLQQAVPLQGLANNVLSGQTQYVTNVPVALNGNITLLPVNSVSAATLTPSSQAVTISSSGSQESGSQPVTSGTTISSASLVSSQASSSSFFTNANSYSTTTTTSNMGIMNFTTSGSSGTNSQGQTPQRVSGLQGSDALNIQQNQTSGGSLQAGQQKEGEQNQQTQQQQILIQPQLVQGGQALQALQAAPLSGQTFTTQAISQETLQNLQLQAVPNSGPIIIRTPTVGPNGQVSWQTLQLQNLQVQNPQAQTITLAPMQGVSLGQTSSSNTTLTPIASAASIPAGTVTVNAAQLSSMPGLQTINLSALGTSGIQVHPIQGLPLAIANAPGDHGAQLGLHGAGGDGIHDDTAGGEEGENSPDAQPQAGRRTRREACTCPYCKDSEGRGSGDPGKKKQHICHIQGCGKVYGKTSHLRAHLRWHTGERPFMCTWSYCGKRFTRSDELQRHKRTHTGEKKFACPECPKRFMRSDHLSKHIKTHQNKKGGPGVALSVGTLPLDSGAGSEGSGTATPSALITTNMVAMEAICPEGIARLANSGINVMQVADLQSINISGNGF
X-box-binding protein 1 (Homo sapiens), sequence (P17861 whole entry, looked up): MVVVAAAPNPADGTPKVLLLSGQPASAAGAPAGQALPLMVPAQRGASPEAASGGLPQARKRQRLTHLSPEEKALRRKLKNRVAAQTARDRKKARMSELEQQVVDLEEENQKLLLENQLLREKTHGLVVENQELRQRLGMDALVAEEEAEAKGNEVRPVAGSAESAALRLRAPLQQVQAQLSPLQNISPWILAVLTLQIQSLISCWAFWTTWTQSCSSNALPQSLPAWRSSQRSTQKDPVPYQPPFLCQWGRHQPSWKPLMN
Nuclear receptor subfamily 1 group I member 3 (Homo sapiens), sequence (Q14994 whole entry, looked up, the tested form may be a part): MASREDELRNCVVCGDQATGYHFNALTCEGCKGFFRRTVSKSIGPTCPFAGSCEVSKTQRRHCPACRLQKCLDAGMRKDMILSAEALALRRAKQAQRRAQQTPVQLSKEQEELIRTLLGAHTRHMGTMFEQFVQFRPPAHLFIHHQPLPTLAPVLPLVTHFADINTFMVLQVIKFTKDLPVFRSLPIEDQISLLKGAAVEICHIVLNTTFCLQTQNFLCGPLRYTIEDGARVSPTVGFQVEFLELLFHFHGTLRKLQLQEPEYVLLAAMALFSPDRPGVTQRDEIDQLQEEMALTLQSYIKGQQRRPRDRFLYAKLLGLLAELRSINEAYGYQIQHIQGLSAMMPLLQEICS
Signal transducer and activator of transcription 3 (Homo sapiens), sequence (P40763 whole entry, looked up): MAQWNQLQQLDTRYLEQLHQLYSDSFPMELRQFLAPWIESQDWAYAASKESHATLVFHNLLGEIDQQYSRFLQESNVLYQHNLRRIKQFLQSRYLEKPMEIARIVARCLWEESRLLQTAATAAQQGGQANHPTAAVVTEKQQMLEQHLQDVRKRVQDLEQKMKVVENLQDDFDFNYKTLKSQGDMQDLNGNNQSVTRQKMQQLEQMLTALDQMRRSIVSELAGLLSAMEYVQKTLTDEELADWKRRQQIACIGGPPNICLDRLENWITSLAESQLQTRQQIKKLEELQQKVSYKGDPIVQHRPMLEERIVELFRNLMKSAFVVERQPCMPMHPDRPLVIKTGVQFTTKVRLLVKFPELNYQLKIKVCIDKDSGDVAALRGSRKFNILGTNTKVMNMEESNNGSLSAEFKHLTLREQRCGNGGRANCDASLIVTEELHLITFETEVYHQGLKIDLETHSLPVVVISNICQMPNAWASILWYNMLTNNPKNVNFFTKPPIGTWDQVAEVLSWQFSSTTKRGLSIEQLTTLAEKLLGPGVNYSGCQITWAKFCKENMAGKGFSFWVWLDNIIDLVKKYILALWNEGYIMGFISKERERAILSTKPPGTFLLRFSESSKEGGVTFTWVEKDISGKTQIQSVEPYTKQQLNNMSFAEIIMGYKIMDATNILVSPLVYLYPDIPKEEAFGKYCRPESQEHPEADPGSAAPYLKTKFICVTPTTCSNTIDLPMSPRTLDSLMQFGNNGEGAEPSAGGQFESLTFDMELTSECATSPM

CCOc1ccc2[nH]cc(C(=O)NCc3ccccc3)c(=O)c2n1
active: [3] 26.7 µM | [14] 27.6 µM
not listed: [19] | [20]
inactive: all other assays above

C=CN1CCCC1=O
not listed: [14] | [17] | [18] | [19] | [20]
inactive: all other assays above

OCCC(F)(F)C(F)(F)C(F)(F)C(F)(F)F
inactive: all assays above

O=S(=O)(O)CCC(F)(F)C(F)(F)C(F)(F)C(F)(F)C(F)(F)C(F)(F)F
not listed: [6]
inactive: all other assays above

CCCCCCCC1CCC(=O)O1 (stereo not given)
not listed: [6] | [14] | [17] | [18] | [19]
inactive: all other assays above

CCCCN1C(=O)[C@@H]([C@H](O)C2CCCCC2)NC(=O)C12CCN(Cc1ccc(Oc3ccc(C(=O)O)cc3)cc1)CC2
active: [3] 93.5 µM | [4] 54 µM | [10] 31.7 µM | [11] 52.5 µM
not listed: [6] | [12] | [14] | [15] | [19] | [20]
inactive: all other assays above

C[C@@H](Oc1ccc(CNC(=O)c2cccnc2Oc2ccc3c(c2)OCO3)c(F)c1)C(=O)O
not listed: [12] | [20]
inactive: all other assays above

S=P(N1CC1)(N1CC1)N1CC1
inactive: [1] | [2] | [4] | [5] | [7] | [8] | [9] | [10] | [11] | [13] | [14] | [15] | [16] | [19] | [20] | [18]
active: [3] 12.1 µM [middle of 4 runs] | [8] 157 µM | [14] 17 µM and 27.4 µM

FC(F)(F)C(F)(F)C(F)(F)C(F)(F)C(F)(F)C(F)(F)I
active: [16] 13.7 µM and 17 µM
inactive: all other assays above

FC(F)C(F)(F)COCC1CO1 (stereo not given)
active: [16] 82 µM and 39.8 µM
not listed: [6] | [18]
inactive: all other assays above

CCn1nc(C)c2c1C(=O)NCC(c1ccc(O)cc1)=N2
active: [8] 2.82 µM
not listed: [5] | [17] | [19] | [20]
inactive: all other assays above

C[Si](C)(C)C(F)(F)C(F)(F)C(F)(F)F
not listed: [12]
inactive: all other assays above

NC(=O)N1c2ccccc2C=Cc2ccccc21
active: [3] 34.8 µM
not listed: [6] | [14] | [15] | [17] | [19] | [20]
inactive: all other assays above

OC(CCl)CCl
not listed: [2] | [12] | [17] | [19]
inactive: all other assays above

CCCCCCOC(=O)CC(CC(=O)OCCCCCC)(OC(=O)CCC)C(=O)OCCCCCC
active: [3] 0.922 µM
not listed: [2] | [6] | [12] | [15] | [16] | [20]
inactive: all other assays above
